Residual activity data for seven compounds are collected here from ChEMBL document CHEMBL2218924, “A broad activity screen in support of a chemogenomic map for kinase signalling research and drug discovery” (Biochem J, 2013).

Test [1] deals with T1, Casein kinase II (Homo sapiens) (UniProt P67870+P68400+P19784). The following applies: at 1 µM.
The target of test [2] is T1, Casein kinase II (Homo sapiens). The following applies: at 10 µM.
In test [3] the target is Casein kinase II subunit alpha' (Homo sapiens) (UniProt P19784). The following applies: at 1 µM.
Test [4] has the same target. The conditions noted are these: at 10 µM.
Test [5] has as its target Dual specificity protein kinase CLK2 (Homo sapiens) (UniProt P49760). The following applies: at 1 µM.
Test [6] has the same target. The conditions noted are these: at 10 µM.
For test [7], the target named is Dual specificity protein kinase CLK3 (Homo sapiens) (UniProt P49761). The conditions noted are these: at 1 µM.
For test [8] the target is unchanged. The conditions noted are these: at 10 µM.
Test [9] deals with Tyrosine-protein kinase CSK (Homo sapiens) (UniProt P41240). The conditions noted are these: at 1 µM.
Test [10] shares this target. The conditions noted are these: at 10 µM.
Test [11] has as its target Calcium/calmodulin-dependent protein kinase type 1 (Homo sapiens) (UniProt Q14012). The conditions noted are these: at 1 µM.
The target is the same in test [12]. The conditions noted are these: at 10 µM.
Test [13] concerns the target Calcium/calmodulin-dependent protein kinase type II subunit beta (Homo sapiens) (UniProt Q13554). The following applies: at 1 µM.
For test [14] the target is unchanged. The following applies: at 10 µM.
For test [15], the target named is Calcium/calmodulin-dependent protein kinase type II subunit gamma (Homo sapiens) (UniProt Q13555). The conditions noted are these: at 1 µM.
The target is the same in test [16]. The following applies: at 10 µM.
For test [17], the target named is Calcium/calmodulin-dependent protein kinase type II subunit delta (Homo sapiens) (UniProt Q13557). The conditions noted are these: at 1 µM.
For test [18] the target is unchanged. The following applies: at 10 µM.
The target of test [19] is T2, Calcium/calmodulin-dependent protein kinase type IV (Homo sapiens) (UniProt Q16566).
T2 sequence (whole entry): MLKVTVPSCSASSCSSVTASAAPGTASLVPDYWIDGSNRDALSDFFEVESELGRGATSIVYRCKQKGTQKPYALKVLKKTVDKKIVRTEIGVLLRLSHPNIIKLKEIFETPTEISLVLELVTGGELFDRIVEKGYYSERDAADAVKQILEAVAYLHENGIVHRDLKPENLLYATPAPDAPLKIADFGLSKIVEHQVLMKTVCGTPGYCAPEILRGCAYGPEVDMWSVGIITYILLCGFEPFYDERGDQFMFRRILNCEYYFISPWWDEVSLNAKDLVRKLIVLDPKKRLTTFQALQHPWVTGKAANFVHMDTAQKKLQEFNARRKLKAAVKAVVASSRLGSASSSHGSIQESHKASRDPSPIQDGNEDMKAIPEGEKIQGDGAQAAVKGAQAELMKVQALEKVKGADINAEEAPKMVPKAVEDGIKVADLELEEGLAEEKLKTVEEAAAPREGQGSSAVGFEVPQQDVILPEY
The following applies: at 1 µM.

The target in test [20] is T2, Calcium/calmodulin-dependent protein kinase type IV (Homo sapiens). The conditions noted are these: at 10 µM.

Tyrosine-protein kinase CSK (Homo sapiens), sequence (P41240 2-450 limits assumed): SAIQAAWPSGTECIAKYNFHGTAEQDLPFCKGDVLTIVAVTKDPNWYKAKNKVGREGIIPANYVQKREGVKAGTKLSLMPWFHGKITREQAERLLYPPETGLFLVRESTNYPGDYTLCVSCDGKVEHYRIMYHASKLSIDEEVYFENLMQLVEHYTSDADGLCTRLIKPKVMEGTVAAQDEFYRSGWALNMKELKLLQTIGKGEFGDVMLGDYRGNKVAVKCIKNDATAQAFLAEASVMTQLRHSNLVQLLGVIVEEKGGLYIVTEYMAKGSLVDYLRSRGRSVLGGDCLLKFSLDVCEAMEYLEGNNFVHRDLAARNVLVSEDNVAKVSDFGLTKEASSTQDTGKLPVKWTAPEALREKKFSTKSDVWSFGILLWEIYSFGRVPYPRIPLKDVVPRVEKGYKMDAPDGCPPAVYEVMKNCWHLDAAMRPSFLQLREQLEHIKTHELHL
Dual specificity protein kinase CLK3 (Homo sapiens), sequence (P49761 whole entry, looked up): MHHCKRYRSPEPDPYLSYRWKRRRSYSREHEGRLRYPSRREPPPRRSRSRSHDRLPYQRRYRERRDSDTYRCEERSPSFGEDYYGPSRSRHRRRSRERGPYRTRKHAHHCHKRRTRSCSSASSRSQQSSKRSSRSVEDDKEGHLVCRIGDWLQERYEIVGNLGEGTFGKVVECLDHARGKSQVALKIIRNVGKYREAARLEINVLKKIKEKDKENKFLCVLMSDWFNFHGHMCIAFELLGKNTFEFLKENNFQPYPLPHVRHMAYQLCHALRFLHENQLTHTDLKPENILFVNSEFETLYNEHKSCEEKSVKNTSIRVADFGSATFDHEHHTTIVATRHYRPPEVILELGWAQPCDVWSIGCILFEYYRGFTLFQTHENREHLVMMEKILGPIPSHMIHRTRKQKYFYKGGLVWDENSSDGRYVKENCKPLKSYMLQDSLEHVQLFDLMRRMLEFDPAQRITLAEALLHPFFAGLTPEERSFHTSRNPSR
Casein kinase II subunit alpha' (Homo sapiens), sequence (P19784 whole entry, looked up): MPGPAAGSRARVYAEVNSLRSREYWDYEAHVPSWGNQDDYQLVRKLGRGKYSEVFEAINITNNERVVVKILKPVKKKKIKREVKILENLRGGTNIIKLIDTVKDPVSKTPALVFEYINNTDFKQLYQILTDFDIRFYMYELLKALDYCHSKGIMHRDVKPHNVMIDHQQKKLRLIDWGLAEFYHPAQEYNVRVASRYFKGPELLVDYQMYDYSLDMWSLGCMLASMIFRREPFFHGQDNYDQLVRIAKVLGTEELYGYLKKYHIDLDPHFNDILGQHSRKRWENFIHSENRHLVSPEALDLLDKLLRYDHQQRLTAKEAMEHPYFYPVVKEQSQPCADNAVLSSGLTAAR
T1 sequence (P19784 whole entry, looked up): as above
T1 sequence (P67870 whole entry, looked up): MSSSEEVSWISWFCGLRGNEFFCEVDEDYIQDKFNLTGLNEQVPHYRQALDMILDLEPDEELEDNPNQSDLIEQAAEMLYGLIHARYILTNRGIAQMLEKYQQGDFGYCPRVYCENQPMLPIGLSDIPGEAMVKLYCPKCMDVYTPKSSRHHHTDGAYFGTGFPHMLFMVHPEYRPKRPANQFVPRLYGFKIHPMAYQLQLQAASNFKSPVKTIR
T1 sequence (P68400 whole entry, looked up): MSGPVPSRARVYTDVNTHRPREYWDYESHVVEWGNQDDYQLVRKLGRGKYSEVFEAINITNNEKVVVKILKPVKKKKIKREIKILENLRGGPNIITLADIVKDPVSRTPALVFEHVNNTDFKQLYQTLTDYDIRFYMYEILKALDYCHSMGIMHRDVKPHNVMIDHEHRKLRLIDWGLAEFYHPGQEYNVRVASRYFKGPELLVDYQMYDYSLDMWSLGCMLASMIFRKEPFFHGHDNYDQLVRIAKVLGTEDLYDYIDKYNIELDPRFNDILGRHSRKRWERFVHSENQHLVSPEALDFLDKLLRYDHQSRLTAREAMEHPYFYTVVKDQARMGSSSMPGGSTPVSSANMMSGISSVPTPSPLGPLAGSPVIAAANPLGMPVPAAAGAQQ
Calcium/calmodulin-dependent protein kinase type II subunit delta (Homo sapiens), sequence (Q13557 whole entry): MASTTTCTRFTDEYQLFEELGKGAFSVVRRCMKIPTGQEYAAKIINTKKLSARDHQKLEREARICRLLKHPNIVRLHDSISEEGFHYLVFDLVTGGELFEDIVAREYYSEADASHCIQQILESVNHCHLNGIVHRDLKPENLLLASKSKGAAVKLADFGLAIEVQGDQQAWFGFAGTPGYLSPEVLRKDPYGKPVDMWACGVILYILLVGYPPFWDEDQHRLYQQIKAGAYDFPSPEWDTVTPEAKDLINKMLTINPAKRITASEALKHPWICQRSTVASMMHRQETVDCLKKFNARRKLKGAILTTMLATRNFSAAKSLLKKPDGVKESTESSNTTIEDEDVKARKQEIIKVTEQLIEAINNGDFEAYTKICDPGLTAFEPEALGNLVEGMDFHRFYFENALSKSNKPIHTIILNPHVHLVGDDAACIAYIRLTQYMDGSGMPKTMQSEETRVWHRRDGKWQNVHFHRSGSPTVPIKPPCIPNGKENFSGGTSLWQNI
Dual specificity protein kinase CLK2 (Homo sapiens), sequence (P49760 whole entry, looked up): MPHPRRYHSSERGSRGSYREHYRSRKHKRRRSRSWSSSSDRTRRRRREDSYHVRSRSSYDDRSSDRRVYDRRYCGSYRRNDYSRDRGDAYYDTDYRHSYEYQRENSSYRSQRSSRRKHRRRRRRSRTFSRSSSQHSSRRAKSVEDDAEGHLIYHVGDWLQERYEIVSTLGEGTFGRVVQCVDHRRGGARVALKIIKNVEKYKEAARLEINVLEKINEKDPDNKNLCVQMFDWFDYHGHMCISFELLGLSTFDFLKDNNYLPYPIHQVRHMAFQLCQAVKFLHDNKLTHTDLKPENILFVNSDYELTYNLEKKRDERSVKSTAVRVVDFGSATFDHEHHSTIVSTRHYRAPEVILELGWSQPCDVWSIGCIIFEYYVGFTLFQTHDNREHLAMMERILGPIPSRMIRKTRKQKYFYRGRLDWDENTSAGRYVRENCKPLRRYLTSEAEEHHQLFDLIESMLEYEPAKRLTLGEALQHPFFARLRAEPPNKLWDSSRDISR
Calcium/calmodulin-dependent protein kinase type II subunit beta (Homo sapiens), sequence (Q13554 whole entry): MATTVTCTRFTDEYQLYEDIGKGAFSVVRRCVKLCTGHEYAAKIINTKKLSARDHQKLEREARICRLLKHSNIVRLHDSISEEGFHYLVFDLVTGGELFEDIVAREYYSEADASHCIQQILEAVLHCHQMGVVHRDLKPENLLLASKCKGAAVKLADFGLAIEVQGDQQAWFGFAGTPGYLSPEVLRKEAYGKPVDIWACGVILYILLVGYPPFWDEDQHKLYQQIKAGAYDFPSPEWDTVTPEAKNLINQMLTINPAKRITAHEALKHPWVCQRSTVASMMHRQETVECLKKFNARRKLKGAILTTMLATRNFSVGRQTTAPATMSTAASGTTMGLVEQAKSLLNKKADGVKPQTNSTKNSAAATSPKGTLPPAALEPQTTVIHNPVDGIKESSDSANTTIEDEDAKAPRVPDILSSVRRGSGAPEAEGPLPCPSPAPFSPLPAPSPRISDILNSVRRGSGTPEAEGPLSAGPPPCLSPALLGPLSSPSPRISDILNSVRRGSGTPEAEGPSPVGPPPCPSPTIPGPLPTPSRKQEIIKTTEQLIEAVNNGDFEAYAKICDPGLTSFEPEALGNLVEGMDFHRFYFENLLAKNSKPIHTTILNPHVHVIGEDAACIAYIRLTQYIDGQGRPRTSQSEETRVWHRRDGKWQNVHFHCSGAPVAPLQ
Calcium/calmodulin-dependent protein kinase type II subunit gamma (Homo sapiens), sequence (Q13555 whole entry): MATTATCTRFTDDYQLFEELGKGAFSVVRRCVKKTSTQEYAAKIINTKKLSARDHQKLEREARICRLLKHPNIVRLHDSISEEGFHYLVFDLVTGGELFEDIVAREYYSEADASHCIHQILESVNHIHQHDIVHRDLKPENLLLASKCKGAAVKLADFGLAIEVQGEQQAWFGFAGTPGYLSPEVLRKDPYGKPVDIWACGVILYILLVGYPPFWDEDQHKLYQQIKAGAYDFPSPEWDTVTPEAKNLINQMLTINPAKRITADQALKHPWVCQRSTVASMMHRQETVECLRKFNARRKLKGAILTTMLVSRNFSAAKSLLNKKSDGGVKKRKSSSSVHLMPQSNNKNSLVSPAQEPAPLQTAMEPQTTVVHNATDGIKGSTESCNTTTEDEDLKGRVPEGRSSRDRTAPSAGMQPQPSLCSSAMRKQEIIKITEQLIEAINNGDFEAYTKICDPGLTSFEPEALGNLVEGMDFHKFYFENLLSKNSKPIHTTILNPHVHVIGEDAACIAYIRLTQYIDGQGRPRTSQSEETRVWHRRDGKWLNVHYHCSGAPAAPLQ
Calcium/calmodulin-dependent protein kinase type 1 (Homo sapiens), sequence (Q14012 whole entry, looked up): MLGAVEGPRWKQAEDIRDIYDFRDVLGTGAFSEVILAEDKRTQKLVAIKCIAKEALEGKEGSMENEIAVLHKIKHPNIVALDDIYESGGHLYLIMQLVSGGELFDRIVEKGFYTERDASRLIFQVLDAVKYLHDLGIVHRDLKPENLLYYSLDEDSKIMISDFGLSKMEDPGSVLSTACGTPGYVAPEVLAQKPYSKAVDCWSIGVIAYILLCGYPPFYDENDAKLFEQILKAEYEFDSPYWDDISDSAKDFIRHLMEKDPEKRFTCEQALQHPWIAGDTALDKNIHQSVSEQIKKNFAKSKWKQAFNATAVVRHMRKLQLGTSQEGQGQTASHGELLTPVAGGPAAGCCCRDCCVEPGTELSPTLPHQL

In the case of `COc1ccc(S(=O)(=O)N(CCO)c2ccccc2CN(C)C/C=C/c2ccc(Cl)cc2)cc1`, the residual activity (in general, the signal under treatment as a percentage of the control signal) in test [1] was found to be 89%; in test [2] it was 94%; in [3], 106%; in test [4] it was 95%; in test [5], 127%; in [6], 102%. In addition, the residual activity in [7] came out at 89%; in [8], 86%; in test [9], 115%; in test [10], 84%; in test [11], 92%; in test [12], 38%. Moreover, the residual activity in test [13] amounted to 96%; in [14] it was 20%; in test [15], 107%; in test [16] it was 67%; in [17], 101%; in test [18] it was 47%. Also, the residual activity in test [19] was determined as 106%; in test [20], 92%.
Take `Cn1cnc2cc3c(Nc4cccc(Br)c4)ncnc3cc21`: the residual activity in test [1] turned out to be 87%; in test [2] it was 119%; in test [3], 126%; in test [4], 89%; in test [5], 106%; in test [6] it was 75%. Moreover, the residual activity in test [7] worked out at 91%; in test [8], 112%; in test [9] it was 105%; in [10], 97%; in [11], 103%; in test [12] it was 54%. Moreover, the residual activity in [13] stood at 93%; in test [14], 89%; in test [15], 85%; in test [16] it was 43%; in [17], 97%; in test [18], 52%. Further, the residual activity was determined as 105% in test [19] and 86% in [20].
For `Cc1nc(-c2ccccc2)c(-c2ccncc2)o1`, the residual activity in test [1] was 103%; in test [2] it was 98%; in [3] it was 102%; in test [4] it was 92%; in [5] it was 114%; in test [6], 96%. For the same compound, the residual activity is 82% in test [7]; 84% in test [8]; 108% in test [9]; 104% in [10]; 104% in [11]; 89% in test [12]. Moreover, the residual activity in test [13] came to 97%; in test [14], 86%; in [15], 97%; in [16], 83%; in [17], 104%; in test [18], 81%. Also, the residual activity in test [19] turned out to be 108%; in [20], 112%.
As for `O=C1NC(=O)c2c1c1c3ccccc3[nH]c1c1[nH]c3cc(Br)ccc3c21`, the residual activity in test [1] was found to be 104%; in test [2], 94%; in test [3], 96%; in test [4] it was 86%; in test [5], 98%; in test [6], 87%. Besides, the residual activity in test [7] came out at 82%; in test [8] it was 81%; in [9], 96%; in test [10], 84%; in [11], 89%; in [12], 70%. Also, the residual activity was 92% in test [13]; 66% in test [14]; 18% in test [15]; 21% in [16]; 15% in test [17]; 18% in test [18]. In addition, the values for the residual activity in test [19] and in [20] were 103% and 99%, respectively.
Turning to `COc1ccc(C(=O)Nc2sc3c(c2C(N)=O)CCCC3)cc1OC`, the residual activity turned out to be 95% in test [1]; 115% in test [2]; 126% in test [3]; 91% in test [4]; 90% in test [5]; 82% in test [6]. For the same compound, the residual activity in test [7] stood at 50%; in test [8] it was 52%; in test [9], 101%; in test [10], 99%; in test [11], 102%; in test [12], 75%. Also, the residual activity is 83% in [13]; 73% in [14]; 86% in [15]; 66% in test [16]; 86% in test [17]; 66% in [18]. Further, the figures for the residual activity in test [19] and in test [20] were 107% and 85%, respectively.
On to `Nc1n[nH]c2nnc(-c3c(-c4ccccc4)nn4ccccc34)cc12`, for which the residual activity in test [1] worked out at 98%; in test [2], 85%; in [3], 101%; in [4], 92%; in test [5], 98%; in [6] it was 84%. The residual activity in test [7] was 84%; in [8], 90%; in [9] it was 107%; in test [10], 103%; in test [11] it was 101%; in test [12] it was 79%. For the same compound, the residual activity in [13] was found to be 93%; in [14], 80%; in [15], 103%; in test [16], 92%; in test [17] it was 94%; in test [18] it was 93%. In addition, the residual activity in [19] was 95%; in test [20], 64%.
As for `N#C/C(=C(\N)Sc1ccc(N)cc1)c1ccccc1C(F)(F)F`, the residual activity in [1] was found to be 96%; in [2], 99%; in [3], 108%; in [4] it was 104%; in [5], 97%; in [6], 94%. Moreover, the residual activity amounted to 95% in [7]; 92% in test [8]; 106% in test [9]; 87% in test [10]; 83% in [11]; 95% in [12]. Further, the residual activity was determined as 79% in test [13]; 86% in test [14]; 90% in test [15]; 86% in test [16]; 62% in test [17]; 47% in test [18]. Moreover, the residual activity was found to be 107% in [19] and 83% in test [20].
